An excerpt weighted towards active compounds, which were near 1.4% of everything screened.
AID504770: E. coli YBA685 growth inhibition, screen for V. cholerae RctB inhibitors. E. coli YBA685 rctB-dependent plasmid, OD600 growth, 3 h; active compounds read low. z-score (test concentration not listed). 0.27% of 130,000 active. AID 504770; in the data active = z-score below about -2, passing the limit was not always enough
MbtI inh: MbtI salicylate synthase inhibition; P9WFX0; purified MbtI enzyme, fluorescence intensity read-out; inhibition, % (concentration not given with the values); 0.89% of 100,000 active; AID 493033; in the data active = inhibition mostly above about 56%, no sharp cut-off; inactive = mostly below about 77%
Target sequence (P9WFX0 whole entry, looked up): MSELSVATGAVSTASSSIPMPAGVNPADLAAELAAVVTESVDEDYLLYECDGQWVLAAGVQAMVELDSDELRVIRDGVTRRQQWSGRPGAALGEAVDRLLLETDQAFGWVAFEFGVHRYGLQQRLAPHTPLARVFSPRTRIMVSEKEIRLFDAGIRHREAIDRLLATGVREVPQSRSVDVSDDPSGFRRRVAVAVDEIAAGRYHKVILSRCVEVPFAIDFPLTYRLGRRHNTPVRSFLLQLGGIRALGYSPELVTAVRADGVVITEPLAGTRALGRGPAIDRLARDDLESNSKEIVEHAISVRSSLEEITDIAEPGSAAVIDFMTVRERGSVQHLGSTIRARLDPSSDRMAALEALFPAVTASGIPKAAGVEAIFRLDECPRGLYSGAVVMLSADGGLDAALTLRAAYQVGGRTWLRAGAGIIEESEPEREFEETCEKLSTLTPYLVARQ
PV pol inh: poliovirus RNA polymerase inhibition; P03300; poliovirus polymerase elongation, fluorescence polarization; active compounds read low; % elongation, % (compound at 16.7 µg/mL); 0.66% of 150,000 active; AID 588519; in the data active = % elongation below about 90%
Mtb MenB inh: inhibitors of Mycobacterium tuberculosis MenB enzyme. P9WNP5. MenB enzyme assay, absorbance read-out. inhibition, % (test concentration not listed). 0.43% of 100,000 active; in the data active = inhibition above about 21%, passing the limit was not always enough
Numbers without * were called inactive; ! = a repeat was not active.

For COCCNC(=S)c1ccc(N(C)C)cc1 the results were AID504770 -0.35, MbtI inh 62*, PV pol inh 101 and Mtb MenB inh -52.
Screening Cc1ccccc1C(=O)Nc1ccc(-c2nc3ccccc3o2)cc1 returned AID504770 0.6, MbtI inh 67, PV pol inh 100 and Mtb MenB inh 2.
O=C(Nc1ccc(F)cc1)C1CC(=O)N(CCc2ccccc2)C1 (configuration not stated) was read as AID504770 0.8, MbtI inh 8, PV pol inh 103 and Mtb MenB inh 13.
`CCc1nc(C)cc(CN(C)C)c1O` gave AID504770 -0.9, MbtI inh inactive, PV pol inh 100 and Mtb MenB inh -70.
Cc1ccc(S(=O)(=O)N(CC(=O)O)C2CCCCCC2)cc1 was read as AID504770 -0.5, MbtI inh -8, PV pol inh 96 and Mtb MenB inh -14.
For COc1ccc(Cn2c(=O)[nH]c3cc(C(=O)N4CCN(c5cccc(OC)c5)CC4)ccc3c2=O)cc1 the results were PV pol inh 73*.
Screening CC(=O)Nc1ccc(S(=O)(=O)N=S(C)(C)=O)cc1 returned AID504770 0.35, MbtI inh -7, PV pol inh 102 and Mtb MenB inh -2.
For COc1ccccc1N(C(=O)CN1C(=O)C2C3C=CC(C3)C2C1=O)C1=NCCCS1 (configuration not stated) the results were AID504770 -1.9, MbtI inh -2, PV pol inh 103 and Mtb MenB inh -10.
Cc1ccc(S(=O)(=O)N2CCOCC2)c(C)c1 was read as AID504770 -1.1, MbtI inh 1, PV pol inh 103 and Mtb MenB inh 2.
`CCCCCCSc1n[nH]c(=O)[nH]c1=O` gave AID504770 -0.4, MbtI inh -8, PV pol inh 86* and Mtb MenB inh -9.
Screening O=C1C=CC(=O)N1CC1CCCO1 (configuration not stated) returned AID504770 -0.55, MbtI inh 62* and PV pol inh 100.
`O=c1/c(=C\c2ccccc2)sc2nc3ccccc3n12` gave AID504770 -0.4, MbtI inh 29 and PV pol inh 97.
For c1ccc(-n2nnnc2SSc2nnnn2-c2ccccc2)cc1 the results were AID504770 -0.7, MbtI inh 59*, PV pol inh 98 and Mtb MenB inh -24.
`CSC1=NC(C)(C)Cc2c(C)cccc21` gave AID504770 -0.65, PV pol inh 90* and Mtb MenB inh 0.
`CC(=O)C1=C(c2ccc(Cl)c(Cl)c2)N(C(C)=O)n2c(C)nnc2S1` gave PV pol inh 89.
`O=c1/c(=C\c2ccncc2)sc2nc3ccccc3n12` gave AID504770 -0.4, PV pol inh 63* and Mtb MenB inh -34.
For COc1ccc(CCN=C=S)cc1 the results were AID504770 -1.5, MbtI inh 96*, PV pol inh 77* and Mtb MenB inh -68.
CCS(=O)(=O)c1ccc2oc(SCC(=O)CSc3nc4cc(S(=O)(=O)CC)ccc4o3)nc2c1 was read as AID504770 0.3, MbtI inh 8, PV pol inh 110 and Mtb MenB inh 45*.
Screening CC(C)N(C(=O)CSc1n[nH]c(-c2cccs2)n1)C(C)C returned AID504770 -4*, MbtI inh -53, PV pol inh 105 and Mtb MenB inh -1.
`O=C1NC(=O)C(=Cc2ccc(Sc3ccc(Cl)cc3)o2)C(=O)N1` gave AID504770 0.5, MbtI inh 92*, PV pol inh 104 and Mtb MenB inh -26.
Screening Cc1nnc(NCc2ccco2)s1 returned AID504770 0.25, MbtI inh 6, PV pol inh 99 and Mtb MenB inh -7.
Screening N#CCCn1c(=S)[nH]c2ccccc21 returned AID504770 -0.05, MbtI inh 99, PV pol inh 82* and Mtb MenB inh -11.
`Oc1ccc2c(c1)[nH]c1ccccc12` gave AID504770 -2.4, MbtI inh -82, PV pol inh 109 and Mtb MenB inh -2.
Screening CCO/C=C1/C(=O)N(c2ccc(OC)cc2)C(=O)c2ccccc21 returned AID504770 -0.55, MbtI inh 26, PV pol inh 82* and Mtb MenB inh -2.
Screening CCOC(=O)C(Cc1ccccc1)C(=O)Nc1nc2ccccc2s1 (configuration not stated) returned AID504770 0.1, MbtI inh 15, PV pol inh 99 and Mtb MenB inh -4.
CCN(CC)Cn1c(=S)sc2ccccc21 was read as AID504770 -1.6, MbtI inh 87*, PV pol inh 100 and Mtb MenB inh -13.
O=C(O)CCC(=O)c1ccccc1 was read as AID504770 -0.5, MbtI inh -6, PV pol inh 75* and Mtb MenB inh -4.
`NCCNCC1COC2(CCCCCCCCCCC2)O1` (configuration not stated) gave AID504770 -2.9*, MbtI inh 0, PV pol inh 100 and Mtb MenB inh 5.
For CC(C)(C)N1CSC(=S)N(Cc2ccco2)C1 the results were AID504770 -7.9*, MbtI inh 74, PV pol inh 101 and Mtb MenB inh -49.
Screening O=C(c1ccco1)N1CCN(C2(c3ccccc3)C(=O)c3ccccc3C2=O)CC1 returned AID504770 -0.1, MbtI inh -13, PV pol inh 101 and Mtb MenB inh -3.
Screening CC(=O)N(c1ccc(Cl)cc1)C1C=CS(=O)(=O)C1 (configuration not stated) returned AID504770 -2.5*.
For CC1=CC(=O)C(CCCCCC2=CC(=O)C(C)=CC2=O)=CC1=O the results were AID504770 1.3, MbtI inh 95*, PV pol inh 103 and Mtb MenB inh 7.
CCOC(=O)c1ccc(C(=S)N2CCCC2)cc1 was read as AID504770 0.45, MbtI inh 77*, PV pol inh 69* and Mtb MenB inh -8.
For Cc1cc(C)c(Nc2nn3c(=O)c4cc5c(cc4nc3s2)OCO5)c(C)c1 the results were PV pol inh 87*.
Screening O=C1CSc2nnc(-c3cccs3)n21 returned AID504770 -0.6, MbtI inh -102, PV pol inh 57* and Mtb MenB inh 0.
`Cc1nc(SCC(=O)N(Cc2ccco2)CC(F)(F)F)c2ccccc2n1` gave AID504770 0.05, MbtI inh 3, PV pol inh 105 and Mtb MenB inh -10.
Screening Cc1ccc(-c2csc(-c3nnn(-c4cccc(Cl)c4)c3N)n2)cc1 returned AID504770 2.4, MbtI inh 20, PV pol inh 100 and Mtb MenB inh 16.
For Cc1cccc(C)c1Nc1nn2c(=O)c3ccccc3nc2s1 the results were AID504770 -0.8, MbtI inh 51, PV pol inh 88* and Mtb MenB inh -33.
`Cn1c(C(Cc2ccccc2)NC(=O)c2cccs2)nc2ccccc21` (configuration not stated) gave AID504770 -1.
c1ccc(CCn2nnnc2C(c2cccnc2)N2CCCCC2)cc1 (configuration not stated) was read as AID504770 -0.65, MbtI inh -9, PV pol inh 104 and Mtb MenB inh -12.
Screening CC(C(=O)O)c1ccc(N2Cc3ccccc3C2=O)cc1 (configuration not stated) returned AID504770 0.45, MbtI inh -4, PV pol inh 102*! and Mtb MenB inh -14.

Bioassay records: PubChem BioAssay, ICCB-Longwood Screening Facility, Harvard Medical School
